# Results filed as inconclusive are left out. Calls of active or inactive are those of the source. Calls follow the shape of the dose curve; as a rule, active = well fitted inhibition curve with a large enough effect; inconclusive = small, poorly fitted or top-dose-only effect; inactive = flat fitted curve, though single readings scatter.
# Test system: TAB109
# Assay: qHTS profiling for inhibitors of Plasmodium falciparum proliferation (AID 504749); also: nearly all actives have a fitted effect of over 60% in size;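 as to activity, negative = inhibition: 0% = DMSO vehicle and full inhibition = artemisinin control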
# Details: P. falciparum in erythrocytes, SYBR Green DNA, 72 h; series mostly up to 12.8 µM; activity, negative = inhibition: at the top concentration
# In short: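 Fluorescence of SYBR Green-bound parasite DNA, read at 485/535 nm, served as the growth measure. Infected erythrocytes were cultured with compound 72 h; artemisinin (0.29 uM) and DMSO wells defined the normalization range.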
# Potency is read from the fitted curve at half-maximal effect.
SMILES,"activity, negative = inhibition",Potency
C[C@]12C=CC(=O)C=C1CCC1C2C(O)C[C@]2(C)C1CC[C@]2(O)C(=O)CO (stereo partly drawn),5.16% [at 28.7 µM] (inactive),–
CC1(C)S[C@H]2C(NC(=O)[C@@H](N)c3ccc(O)cc3)C(=O)N2[C@@H]1C(=O)O (stereo partly drawn),0.441% [at 28.7 µM] (inactive),–
CC(C)=CCC[C@](C)(O)C1CC=C(C)CC1 (stereo partly drawn),-7.34% [at 28.7 µM] (inactive),–
CO[C@]12C(COC(N)=O)C3=C(C(=O)C(C)=C(N)C3=O)N1CC1NC12 (stereo partly drawn),–,2240 nM (active)
C[C@]1(c2ccccc2)OC(C(=O)O)=CC1=O,6.44% [at 28.7 µM] (inactive),–
CC(=O)N[C@H](CC(C)C)C(=O)O,9.89% [at 28.7 µM] (inactive),–
COc1ccc2cc(C(C)CO)ccc2c1 (stereo not drawn),10.9% [at 28.7 µM] (inactive),–
COC1C=CO[C@@]2(C)Oc3c(C)c(O)c4c(O)c(c(C=NN5CCN(C)CC5)c(O)c4c3C2=O)NC(=O)/C(C)=C\C=CC(C)C(O)[C@@H](C)C(O)C(C)[C@H](OC(C)=O)C1C (stereo partly drawn),–,2000 nM (active)
CC1CCC(C(C)C)C(=O)C1 (stereo not drawn),4.94% [at 28.7 µM] (inactive),–
CNC1CC(N)[C@H](O)[C@@H](O[C@@H]2OC(CO)C3OC4(OC(C(N)CO)C(O)C(O)C4O)O[C@@H]3[C@H]2O)C1O (stereo partly drawn),5.96% [at 28.7 µM] (inactive),–
CCCC(=O)O[C@]1(C(=O)CO)CCC2[C@@H]3CCC4=CC(=O)CC[C@]4(C)C3C(O)C[C@]21C (stereo partly drawn),12.2% [at 28.7 µM] (inactive),–
CC(=O)[C@]1(O)CCC2C3C=C(Cl)C4=CC(=O)C5CC5[C@@]4(C)C3CC[C@]21C (stereo partly drawn),5.17% [at 28.7 µM] (inactive),–
CC(=O)N[C@@H]1C(O)OC(CO)C(O)C1O (stereo partly drawn),1.78% [at 28.7 µM] (inactive),–
C/C1=C2N=C(/C=C3N=C(/C(C)=C4\[N-]C(C)(C5N=C1C(C)(CCC(=O)NCC(C)OP(=O)([O-])O[C@H]1C(O)C(n6cnc7cc(C)c(C)cc76)O[C@@H]1CO)C5CC(N)=O)C(C)(CC(N)=O)C4CCC(N)=O)C(C)(CC(N)=O)C\3CCC(N)=O)C(C)(C)C/2CCC(N)=O.[CH2-]C1OC(n2cnc3c(N)ncnc32)C(O)C1O.[Co] (stereo partly drawn),-2.03% [at 28.7 µM] (inactive),–
O=C1OC(CO)C(O)C(O)C1O (stereo not drawn),8.95% [at 28.7 µM] (inactive),–
CNC1C(OC2C(O[C@@H]3C(O)C(O)[C@@H](N=C(N)N)C(O)C3N=C(N)N)OC(C)[C@@]2(O)CO)OC(CO)C(O)C1O (stereo partly drawn),15.9% [at 28.7 µM] (inactive),–
COc1cc(C2c3cc4c(cc3C(O[C@@H]3OC5COC(c6cccs6)OC5C(O)C3O)C3COC(=O)C23)OCO4)cc(OC)c1O (stereo partly drawn),–,2240 nM (active)
Nc1nc2ncc(CNc3ccc(C(=O)NC(CCC(=O)O)C(=O)O)cc3)nc2c(=O)[nH]1 (stereo not drawn),10.9% [at 28.7 µM] (inactive),–

# From PubChem BioAssay (NCATS)
